Experimental data as given in PubChem BioAssay (EPA / NIEHS).
Inconclusive results are not listed. Calls of active or inactive are those of the source. The calls were made as follows: active = hit-call score of the fitted dose curve at least 0.9, where 1 is the maximum; inconclusive = response in the unintended direction; inactive = score below 0.9.

These compounds were tested against Nuclear receptor subfamily 1 group I member 3 (Homo sapiens) (UniProt Q14994) (assay: ATG_CAR_TRANS: Attagene TRANS-FACTORIAL HepG2 Assay for human Constitutive Androstane Receptor (CAR) (AID 2282969;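 also: activators raise reporter mRNA above DMSO so AC50 marks induction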)). Details: HepG2 Attagene TRANS-FACTORIAL CAR reporter.
Experimental: ATG_TRANS is a cell-based, multiplexed-readout assay that uses HepG2, a human liver cell line, with measurements taken at 24 hours after chemical dosing in a 24-well plate.ATG_CAR_TRANS is one of 30 assay component(s) measured or calculated from the ATG_TRANS assay. It is designed to make measurements of mRNA induction, a form of inducible reporter, as detected with fluorescence intensity signals by Reverse transcription polymerase chain reaction (RT-PCR) and Capillary electrophoresis technology.Data from the assay component ATG_CAR_TRANS was analyzed into 1 assay endpoint. This assay endpoint, ATG_CAR_TRANS, was analyzed in the positive analysis fitting direction relative to DMSO as the negative control and baseline of activity. Using a type of inducible reporter, measures of mRNA for gain-of-signal activity can be used to understand the reporter gene at the transcription factor-level as they relate to the gene NR1I3. Furthermore, this assay endpoint can be referred to as a primary readout, because this assay has produced multiple assay endpoints where this one serves a reporter gene function. To generalize the intended target to other relatable targets, this assay endpoint is annotated to the nuclear receptor intended target family, where the subfamily is non-steroidal.
Human liver HepG2 cells are transiently transfected with multiple reporter transcription units (MRTUs) in 6-well plates using FuGene 6 reagent (Roche; 3 ml FuGene/1 mg DNA). The MRTU constructs are regulated by a cis-regulating element (promoter). […] A major difference between the CIS and TRANS system is that in CIS activities of endogenous TFs are measured, whereas the TRANS assay evaluates changes in activities of exogenous, chimeric NR-Gal4 proteins. […] At the end of 24 hour incubation, total RNA was isolated using TriZol reagent (Invitrogen). The isolated RNA is then reverse-transcribed using oligo(dT) primer and Mo-MLV reverse transcriptase (Invitrogen) with DNAse I (Ambion) treatment for 30 min. The one-tenth of the produced cDNA was amplified by PCR using Taq DNA polymerase (Invitrogen) and two reporter sequence-specific primers. The PCR products were fluorescently labeled by primer extension with 6-arboxyfluorescein (6-FAM) 5'-labeled reporter sequence-specific primer (2 min at 95 C, 20 s at 68 C and 10 min at 72 C) and these products were digested with 5U of HpaI (New England Biolabs) for 2h at 37 C. The fragments were purified using Qiaquick PCR columns (Qiagen), analyzed on an ABI 3130xL genetic analyzer (Applied Biosystems) with peak positions identified by using a set of X-rhodamine (ROX)-labeled MapMarker1000 molecular weight standards (BioVentures). The raw capillary electrophoresis data was processed using Attagraph software (Attagene).

Nuclear receptor subfamily 1 group I member 3 (Homo sapiens), sequence (Q14994 whole entry, looked up): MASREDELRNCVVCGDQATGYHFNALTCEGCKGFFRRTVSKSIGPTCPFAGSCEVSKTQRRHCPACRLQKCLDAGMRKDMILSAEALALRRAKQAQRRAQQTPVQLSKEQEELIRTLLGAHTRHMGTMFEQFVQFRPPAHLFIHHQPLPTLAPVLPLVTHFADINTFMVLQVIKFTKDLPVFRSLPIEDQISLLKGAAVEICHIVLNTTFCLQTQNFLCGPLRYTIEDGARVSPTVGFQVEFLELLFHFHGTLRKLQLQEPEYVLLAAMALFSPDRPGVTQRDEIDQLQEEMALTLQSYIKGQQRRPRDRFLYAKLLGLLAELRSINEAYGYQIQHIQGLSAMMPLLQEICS

outcome, inactive:
O=C(O)CN(CCCN(CC(=O)O)CC(=O)O)CC(=O)O
CC(C)(O)C(=O)c1ccccc1
NC(=NCCCCCCN=C(N)/N=C(\N)Nc1ccc(Cl)cc1)/N=C(\N)Nc1ccc(Cl)cc1
CC1=CC(=O)c2ccccc2C1=O
CC(=O)CC(C)C
CC(C)C=O
CC(C)(C)c1ccc(O)c(O)c1
C=CC(F)(F)C(F)(F)C(F)(F)C(F)(F)F
CCOC(=O)CN[C@@H](C(=O)N1CC[C@H]1C(=O)NCc1ccc(/C(N)=N/O)cc1)C1CCCCC1
CCOC(OCC)C(=O)c1ccccc1
FCOC(C(F)(F)F)C(F)(F)F
Cc1cc(C(C)(C)C)c(O)c(C(C)(C)C)c1
c1cnc2c(c1)ccc1cccnc12
CC(C)CCOCCC(C)C
COc1cc([N+](=O)[O-])ccc1N
CCCCCc1ccc(O)cc1
O=S(=O)(O)c1ccc2cc(O)ccc2c1
CCCCCCc1ccc(N)cc1
C=CC(C)(CCC=C(C)C)OC(C)=O (stereo not given)
c1ccc(CNc2ncnc3c2ncn3C2CCCCO2)cc1 (stereo not given)
FC(OC(F)(F)C(F)(F)C(F)(F)F)C(F)(F)F (stereo not given)
CC(C)(C)C1CCCCC1O (stereo not given)
Oc1cccc2c(O)cccc12
O=C(O)C(F)(F)OC(F)(F)C(F)(F)OC(F)(F)C(F)(F)OC(F)(F)C(F)(F)C(F)(F)C(F)(F)F
COc1cc(OC)nc(NC(=O)NS(=O)(=O)Nc2ccccc2C(=O)N(C)C)n1
Cc1ccc(C)c(S(=O)(=O)O)c1
Cc1cc(C(=C2C=CC(=Nc3ccc(S(=O)(=O)O)cc3)C=C2)c2ccc(Nc3ccc(S(=O)(=O)O)cc3)cc2)cc(S(=O)(=O)O)c1N
NNc1nc(-c2ccc([N+](=O)[O-])cc2)cs1
CCCCN(C)C
CCC(C)c1nccnc1OC (stereo not given)
CCCCCCCCCCCCCCCC(=O)OC
COc1cccc(O)c1
CCN(CC)CC
O=P(O)(O)CCC(F)(F)C(F)(F)C(F)(F)C(F)(F)C(F)(F)C(F)(F)C(F)(F)C(F)(F)F
CCCCc1ccc2ccccc2c1S(=O)(=O)O
COCN(COC)c1nc(N(COC)COC)nc(N(COC)COC)n1
O=C(c1cc(O)c(O)c(O)c1)c1ccc(O)c(O)c1O
CC1CNCC(C)O1 (stereo not given)
C=CC(=O)OCCN(CC)CC
C=Cc1ccc(O)c(OC)c1
